ADAM10 inh: human ADAM10 inhibitors, primary screen, biochemical, QFRET, HTS. recombinant ADAM10, EDANS/DABCYL FRET peptide cleavage, 3 h. inhibition, % at 7 µM. actives 0.62% (n = 370,000). AID 720582, 2013;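 active = inhibition above a per-campaign cutoff equal to the mean of compounds falling between control-based bounds plus 3 SD, cut at about 20% in these data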
ADAM17 inh: ADAM17 inhibitors, primary screen, biochemical, QFRET. Disintegrin and metalloproteinase domain-containing protein 17 (Homo sapiens), P78536. recombinant ADAM17, EDANS/DABCYL FRET peptide cleavage. inhibition, % at 6.95 µM. actives 0.83% (n = 370,000);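 active = inhibition above the mean of compounds lying between control limits plus 3 SD, set per campaign, cut at about 8.5% in these data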
Target sequence (P78536 215-824 limits assumed): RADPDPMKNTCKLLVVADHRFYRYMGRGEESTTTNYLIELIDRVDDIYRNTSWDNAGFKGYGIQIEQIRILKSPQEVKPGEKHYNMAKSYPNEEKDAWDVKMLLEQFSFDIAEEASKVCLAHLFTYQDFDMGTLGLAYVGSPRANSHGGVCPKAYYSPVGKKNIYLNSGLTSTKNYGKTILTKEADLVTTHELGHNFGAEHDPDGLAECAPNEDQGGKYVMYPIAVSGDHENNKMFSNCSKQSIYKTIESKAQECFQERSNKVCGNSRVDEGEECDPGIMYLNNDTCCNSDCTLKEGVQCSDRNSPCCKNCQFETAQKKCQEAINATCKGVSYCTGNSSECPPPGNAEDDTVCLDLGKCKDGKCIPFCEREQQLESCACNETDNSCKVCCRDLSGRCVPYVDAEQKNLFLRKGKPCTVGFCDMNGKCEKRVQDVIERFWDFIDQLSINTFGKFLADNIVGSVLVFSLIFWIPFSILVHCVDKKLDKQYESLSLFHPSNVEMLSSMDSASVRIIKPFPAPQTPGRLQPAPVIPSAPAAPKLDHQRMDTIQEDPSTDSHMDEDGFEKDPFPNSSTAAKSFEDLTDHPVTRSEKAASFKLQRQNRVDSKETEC
KLK7 zymogen act: proKLK7 zymogen activators, primary screen, biochemical, fluorescence intensity; Kallikrein-7 (Homo sapiens), P49862; purified proKLK7, EDANS-DABCYL substrate fluorescence; 100% is mature enzyme control, 0% vehicle; activation, % at 7 µM; actives 0.9% (n = 370,000);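 active = activation above the mean of all tested compounds plus 3 SD, computed per campaign excluding outliers beyond control limits, cut at about 13% in these data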
FGF22 binding-1: binders of human FGF22 protein, primary screen, FGF22 synaptogenesis inhibitor project, biophysical, thermal shift, single point | AID 651658, 2012 | Fibroblast growth factor 22 (Homo sapiens), Q9HCT0 | recombinant FGF22 thermal shift, SYPRO orange fluorescence; percent of sucrose octasulfate shift, DMSO zero | activity (Tm shift, normalised), % at 9.99 µM | actives 1.5% (n = 340,000);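 active = mean Tm shift, scaled 0 neutral to 100 positive control, at about 1.3% or above, every replicate too, limit read from the data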
Ecoli rRNA inh: reduced GFP signal of wild-type E. coli, primary screen, bacterial rRNA inhibitor project, GFP/RFP fluorescence, OD600, single point | E. coli WT GFP vs humanized-ribosome RFP mutants, 24 h; hits give low values; DMSO median 0, no signal -100 | GFP signal change (wild-type ribosome), % (concentration not given with the values) | actives 1.6% (n = 350,000);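 active = significant combined selectivity score with lowered wild-type GFP, culture density cut under 30%, mutant RFP and density less affected; inactive = any of these conditions unmet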
FGF22 binding-2: binders of human FGF22 protein, dose response, FGF22 synaptogenesis inhibitor project, biophysical, thermal shift, cherry-pick retest. shares compounds with FGF22 binding-1. actives 2% (n = 1,000). thermal shift activity, °C (ΔTm) at 38 µM. recombinant FGF22 thermal shift, SYPRO orange fluorescence. AID 720646, 2013;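 active = fitted rise in melting shift crosses a set limit at or below the top valid dose tested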
TSA no protein: compound-only thermal shift signal without protein, dose response, artefact control for FGF22 binder project, biochemical, cherry-picked samples, RT-PCR instrument | compound-only SYPRO orange thermal shift counter-screen, no protein | AID 743019, 2013 | AC50, µM (highest dose often 38 µM) | actives 2% (n = 1,000) | shares compounds with FGF22 binding-1;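 active = rising signal whose fitted curve reaches the 0.54 level within the top valid dose, showing a melting point, actives reach about 13 µM in these data; inactive = the rest, including activity in the opposite direction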; note: value is where the raw curve crosses a fixed level and not half-maximal
Numbers stand for hits; 0 = inactive; - = not tested or not shown. Most compounds without a hit are left out; they make up all but 3.8% or so of the library.

SMILES	ADAM10 inh	ADAM17 inh	KLK7 zymogen act	FGF22 binding-1	Ecoli rRNA inh	FGF22 binding-2	TSA no protein
O=C(NCC[C@@H]1CC[C@@H](NC(=O)C2CCOCC2)[C@H](CO)O1)Nc1ccc(Cl)cc1	-	-	-	1.4	0	0	0
CCCN(C)C[C@@H]1Oc2cc(C#CC(C)(C)O)ccc2S(=O)(=O)N([C@@H](C)CO)C[C@@H]1C	-	-	-	1.3	0	0	0
CO[C@@H]1CN(C)C(=O)c2cc(NS(=O)(=O)c3ccc(C)cc3)ccc2OC[C@H](C)NC[C@@H]1C	-	-	-	0	0	-	-
O=C(Nc1ccc(F)cc1)N[C@@H]1CC[C@H](CCn2cc(-c3ccc(F)cc3)nn2)O[C@H]1CO	-	-	-	2.4	0	0	0
CC(=O)N1[C@@H](CO)[C@@H](c2ccc(C3=CCCC3)cc2)[C@@H]1CNC(=O)CN(C)C	-	-	-	-	0	-	-
C[C@@H]1CN(C)C(=O)c2ccccc2O[C@H]1CN(C)S(C)(=O)=O	-	-	-	-	0	-	-
C[C@@H]1CN([C@H](C)CO)C(=O)Cc2cc(NS(C)(=O)=O)ccc2O[C@@H]1CN(C)Cc1ccc(C(=O)O)cc1	-	-	-	39	0	0	0
C[C@H](CO)N1C[C@H](C)[C@@H](CN(C)C(=O)Nc2cccc3ccccc23)Oc2c(NS(C)(=O)=O)cccc2C1=O	-	-	-	1.8	0	0	0
CCC(C)N(C(=O)COc1ccc(-c2nnco2)cc1)C1CCS(=O)(=O)C1 (stereo unspecified)	0	0	0	36.1	0	0	0
Cc1[nH]c2ccccc2c1/C=N/NC(=O)c1cccc(F)c1	0	0	0	2.0	0	0	0
COc1ccc(NC(=O)N(C)C[C@@H]2Oc3ccc(NS(=O)(=O)c4ccccc4)cc3C(=O)N([C@H](C)CO)C[C@H]2C)cc1	-	-	-	5.0	0	0	0
O=C(C[C@@H]1CC[C@H]2[C@@H](COC[C@@H](O)CN2CC2CCOCC2)O1)NCC1CCCCC1	-	-	-	7.9	0	0	0
COc1ccccc1CNC(=O)C[C@H]1CC[C@H]2[C@@H](COC[C@H](O)CN2C(=O)Nc2ccc(Cl)cc2)O1	-	-	-	0	0	-	-
CCC(Sc1nc(C)cc(C)n1)C(=O)O (stereo unspecified)	0	0	0	0	0	-	-
O=C(C1CCOCC1)N1C[C@H]2[C@@H](c3ccccc31)[C@H](CO)N2Cc1ccccc1	-	-	-	-	0	-	-
C=C(Cl)COc1ccc2c(CCCC)cc(=O)oc2c1	0	0	0	-	-	-	-
O=C(COc1ccc2c(c1)oc(=O)c1ccccc12)NC(Cc1ccc(Cl)cc1)C(=O)O (stereo unspecified)	0	0	0	1.6	0	0	0
COc1ccc(/C=N/N2C(C)CCCC2C)cc1OC (stereo unspecified)	0	0	0	38.2	0	0	0
C[C@@H]1CN([C@H](C)CO)C(=O)c2cc(NC(=O)c3ccccc3)ccc2O[C@@H](C)CCCCO[C@@H]1CN(C)C(=O)Nc1cccc2ccccc12	-	-	-	0	0	-	-
Cc1ccccc1C(=O)NC1CCN(CC(=O)Nc2ccccc2Cl)CC1	0	0	0	0	0	-	-
C[C@H](CO)N1C[C@H](C)[C@H](CN(C)Cc2ccc(C(=O)Nc3ccccc3N)cc2)Oc2ccc(NS(=O)(=O)c3cn(C)cn3)cc2C1=O	-	-	-	0	0	-	-
COCCNC(=O)C(=O)N/N=C(\C)CC(=O)Nc1ccc2c(c1)OCO2	0	0	0	0	0	-	-
CCOc1ccc(-c2cc(C(=O)N/N=C/c3cccnc3)c3ccccc3n2)cc1	0	0	0	2.5	0	0	0
C[C@H]1CN([C@@H](C)CO)C(=O)c2cc(NS(=O)(=O)c3cn(C)cn3)ccc2O[C@@H]1CN(C)Cc1ccc(C(=O)O)cc1	-	-	-	0	0	-	-
Cc1noc(C)c1S(=O)(=O)Nc1ccc2c(c1)C(=O)N([C@@H](C)CO)C[C@H](C)[C@H](CN(C)S(=O)(=O)c1ccccc1)OCCCC[C@H](C)O2	-	-	-	0	0	-	-
SMILES	ADAM10 inh	ADAM17 inh	KLK7 zymogen act	FGF22 binding-1	Ecoli rRNA inh	FGF22 binding-2	TSA no protein
CCCSc1ncnc2[nH]ncc12	0	0	0	46.2	0	0	0
CC(Oc1ccc(F)cc1)C(=O)Nc1cccc(S(=O)(=O)N(C)c2ccccc2)c1 (stereo unspecified)	0	0	0	0	0	-	-
C[C@@H]1CN([C@@H](C)CO)C(=O)c2cc(NS(=O)(=O)c3ccc(Cl)cc3)ccc2O[C@@H]1CN(C)S(=O)(=O)c1ccc(F)cc1	-	-	-	2.9	0	0	0
CC1C=NC(S(=O)(=O)N2CC[C@@H]3[C@@H](CO)N(C)c4ccc(-c5ccc(F)cc5)cc4[C@@H]32)=N1 (stereo partly specified)	-	-	-	2.0	0	-	0
COc1ccc(NC(=O)N(C)C[C@H]2Oc3c(NS(=O)(=O)c4ccccc4)cccc3C(=O)N([C@@H](C)CO)C[C@H]2C)cc1	-	-	-	-	0	-	-
N#Cc1c(-c2ccccc2)nc(-c2ccncc2)[nH]c1=O	0	0	0	1.6	0	0	0
C[C@H](CO)N1C[C@H](C)[C@H](CN(C)C(=O)Nc2ccc(F)cc2)OCCCC[C@H](C)Oc2ccc(NC(=O)Nc3ccccc3)cc2C1=O	-	-	-	0	0	-	-
COc1cc(C)ccc1NC(=O)Cc1csc(NC(=O)Nc2ccccc2OC)n1	0	0	0	1.6	0	0	0
CN1CCN(C(=O)C[C@H]2C=C[C@H](NC(=O)c3ccc4c(c3)OCO4)[C@H](CO)O2)CC1	-	-	-	1.5	0	0	0

Screening data (PubChem)
